Assay results as given in the supplement of paper PMC10849652.
Targets with a hit are over-represented here; the source holds about 7,900 in all. About 0.6% of all pairs of compound and target were hits.

Legend:
Assay in all cases: log2 fold change, soluble protein after heating vs DMSO (PISA); higher = thermal stabilisation; K562 cells, 10 uM, 30 min; active = over 0.2 and 3.5 SD of the protein, either way, in both replicates (recomputed)
[1] = target: ZC3H8 (UniProt Q8N5P1)
Summary of the method: (§1)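 K562 cells at 2×10^6 cells/mL were treated for 30 min with 10 μM compound, and aliquots were heated for 3 min over 48°C-58°C before pooling. Extraction used PBS with 0.5% NP-40 at 4°C, and soluble protein was the supernatant after 21,000xg for 90 min, measured by TMTpro 16plex LC-MS/MS with channel sums equalised. Thermal stability values, relative to control samples and from duplicates, are log2 fold changes.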

[2] = target: ZC3HC1 (UniProt Q86WB0)
ZC3HC1, sequence (Q86WB0 whole entry, looked up): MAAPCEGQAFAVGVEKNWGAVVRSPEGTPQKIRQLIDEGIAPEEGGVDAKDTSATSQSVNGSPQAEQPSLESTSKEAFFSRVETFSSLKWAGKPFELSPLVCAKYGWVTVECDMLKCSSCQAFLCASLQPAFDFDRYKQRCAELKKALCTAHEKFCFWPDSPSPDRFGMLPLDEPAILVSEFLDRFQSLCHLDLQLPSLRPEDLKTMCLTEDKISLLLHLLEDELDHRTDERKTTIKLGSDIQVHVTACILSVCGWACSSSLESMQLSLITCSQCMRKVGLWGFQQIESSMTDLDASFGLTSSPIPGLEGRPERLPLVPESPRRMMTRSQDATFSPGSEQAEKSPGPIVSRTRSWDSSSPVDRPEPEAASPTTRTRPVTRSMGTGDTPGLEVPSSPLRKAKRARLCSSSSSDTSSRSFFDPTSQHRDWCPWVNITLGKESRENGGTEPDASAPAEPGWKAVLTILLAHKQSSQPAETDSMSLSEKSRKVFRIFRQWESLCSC
Summary of the method: as §1

[3] = target: ZDHHC17 (UniProt Q8IUH5)
ZDHHC17, sequence (Q8IUH5 whole entry, looked up): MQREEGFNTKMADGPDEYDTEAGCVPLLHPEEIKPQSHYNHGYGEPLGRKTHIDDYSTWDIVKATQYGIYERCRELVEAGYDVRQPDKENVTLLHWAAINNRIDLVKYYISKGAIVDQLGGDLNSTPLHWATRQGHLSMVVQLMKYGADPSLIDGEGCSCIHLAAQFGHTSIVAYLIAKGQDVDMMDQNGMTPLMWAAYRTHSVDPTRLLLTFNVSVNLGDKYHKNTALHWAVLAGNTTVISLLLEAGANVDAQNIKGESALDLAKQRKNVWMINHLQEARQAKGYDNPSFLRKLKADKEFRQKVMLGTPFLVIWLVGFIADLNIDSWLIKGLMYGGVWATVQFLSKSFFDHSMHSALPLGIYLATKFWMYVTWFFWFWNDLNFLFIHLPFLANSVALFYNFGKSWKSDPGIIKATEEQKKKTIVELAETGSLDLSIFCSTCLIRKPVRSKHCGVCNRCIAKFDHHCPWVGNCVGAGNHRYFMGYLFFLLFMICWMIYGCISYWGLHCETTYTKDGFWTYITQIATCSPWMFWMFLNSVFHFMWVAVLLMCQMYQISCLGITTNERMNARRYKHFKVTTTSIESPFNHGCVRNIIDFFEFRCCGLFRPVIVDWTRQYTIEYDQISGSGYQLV
Summary of the method: as §1

[4] = target: ZDHHC20 (UniProt Q5W0Z9)
Summary of the method: as §1

[5] = target: ZDHHC5 (UniProt Q9C0B5)
Summary of the method: as §1

[6] = target: ZDHHC7 isoform 2 (UniProt Q9NXF8)
Summary of the method: as §1

[7] = target: ZDHHC8 isoform 3 (UniProt Q9ULC8)
Summary of the method: as §1

[8] = target: ZEB2 (UniProt O60315)
Summary of the method: as §1

[9] = target: ZER1 (UniProt Q7Z7L7)
Summary of the method: as §1

[10] = target: ZFAND5 (UniProt O76080)
ZFAND5, sequence (O76080 whole entry, looked up): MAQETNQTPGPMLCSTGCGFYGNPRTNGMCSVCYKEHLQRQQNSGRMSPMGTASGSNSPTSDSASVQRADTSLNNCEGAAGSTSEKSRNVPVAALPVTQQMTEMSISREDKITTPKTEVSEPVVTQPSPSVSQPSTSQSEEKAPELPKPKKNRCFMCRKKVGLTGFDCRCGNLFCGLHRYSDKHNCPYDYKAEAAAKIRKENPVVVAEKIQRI
Summary of the method: as §1

[11] = target: ZFAND6 (UniProt Q6FIF0)
ZFAND6, sequence (Q6FIF0 whole entry, looked up): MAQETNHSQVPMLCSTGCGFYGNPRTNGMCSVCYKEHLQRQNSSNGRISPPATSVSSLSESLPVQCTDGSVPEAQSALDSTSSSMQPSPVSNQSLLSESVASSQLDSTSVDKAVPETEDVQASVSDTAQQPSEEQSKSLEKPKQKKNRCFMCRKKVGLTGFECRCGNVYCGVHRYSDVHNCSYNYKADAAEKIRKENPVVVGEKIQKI
Summary of the method: as §1

[12] = target: ZFP91 (UniProt Q96JP5)
Summary of the method: as §1

[13] = target: ZFPL1 (UniProt O95159)
Summary of the method: as §1

[14] = target: ZMAT2 (UniProt Q96NC0)
Summary of the method: as §1

[15] = target: ZMYM1 (UniProt Q5SVZ6)
ZMYM1, sequence (Q5SVZ6 whole entry, looked up): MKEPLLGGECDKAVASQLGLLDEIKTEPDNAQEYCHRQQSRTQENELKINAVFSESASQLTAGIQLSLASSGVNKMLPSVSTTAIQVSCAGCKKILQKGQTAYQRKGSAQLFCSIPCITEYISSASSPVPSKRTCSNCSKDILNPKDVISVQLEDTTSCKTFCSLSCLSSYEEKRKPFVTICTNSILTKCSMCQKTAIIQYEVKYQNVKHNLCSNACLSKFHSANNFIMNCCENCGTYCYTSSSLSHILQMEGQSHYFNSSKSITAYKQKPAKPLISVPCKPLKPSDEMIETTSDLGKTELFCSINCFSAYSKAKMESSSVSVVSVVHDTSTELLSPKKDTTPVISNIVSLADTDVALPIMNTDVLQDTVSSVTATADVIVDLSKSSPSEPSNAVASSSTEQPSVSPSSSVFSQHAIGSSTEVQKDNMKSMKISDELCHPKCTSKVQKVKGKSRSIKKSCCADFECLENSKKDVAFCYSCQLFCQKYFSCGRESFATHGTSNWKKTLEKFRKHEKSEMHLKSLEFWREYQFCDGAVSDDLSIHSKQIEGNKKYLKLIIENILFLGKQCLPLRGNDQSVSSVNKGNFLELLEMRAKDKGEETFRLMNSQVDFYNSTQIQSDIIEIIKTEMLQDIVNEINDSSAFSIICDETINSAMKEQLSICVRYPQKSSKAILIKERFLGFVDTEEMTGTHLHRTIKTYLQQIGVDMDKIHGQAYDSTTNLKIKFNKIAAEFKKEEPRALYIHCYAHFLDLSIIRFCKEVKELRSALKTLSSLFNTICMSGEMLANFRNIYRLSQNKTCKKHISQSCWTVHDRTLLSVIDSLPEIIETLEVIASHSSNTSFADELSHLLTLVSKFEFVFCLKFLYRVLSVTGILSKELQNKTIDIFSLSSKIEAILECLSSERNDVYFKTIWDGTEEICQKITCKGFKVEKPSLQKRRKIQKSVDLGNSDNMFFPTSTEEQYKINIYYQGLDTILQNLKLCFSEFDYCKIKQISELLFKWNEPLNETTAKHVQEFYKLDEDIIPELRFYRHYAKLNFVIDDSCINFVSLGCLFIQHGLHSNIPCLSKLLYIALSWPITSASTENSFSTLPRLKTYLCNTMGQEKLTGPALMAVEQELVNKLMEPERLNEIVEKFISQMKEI
Summary of the method: as §1

[16] = target: ZMYM3 (UniProt Q14202)
ZMYM3, sequence (Q14202 whole entry, looked up): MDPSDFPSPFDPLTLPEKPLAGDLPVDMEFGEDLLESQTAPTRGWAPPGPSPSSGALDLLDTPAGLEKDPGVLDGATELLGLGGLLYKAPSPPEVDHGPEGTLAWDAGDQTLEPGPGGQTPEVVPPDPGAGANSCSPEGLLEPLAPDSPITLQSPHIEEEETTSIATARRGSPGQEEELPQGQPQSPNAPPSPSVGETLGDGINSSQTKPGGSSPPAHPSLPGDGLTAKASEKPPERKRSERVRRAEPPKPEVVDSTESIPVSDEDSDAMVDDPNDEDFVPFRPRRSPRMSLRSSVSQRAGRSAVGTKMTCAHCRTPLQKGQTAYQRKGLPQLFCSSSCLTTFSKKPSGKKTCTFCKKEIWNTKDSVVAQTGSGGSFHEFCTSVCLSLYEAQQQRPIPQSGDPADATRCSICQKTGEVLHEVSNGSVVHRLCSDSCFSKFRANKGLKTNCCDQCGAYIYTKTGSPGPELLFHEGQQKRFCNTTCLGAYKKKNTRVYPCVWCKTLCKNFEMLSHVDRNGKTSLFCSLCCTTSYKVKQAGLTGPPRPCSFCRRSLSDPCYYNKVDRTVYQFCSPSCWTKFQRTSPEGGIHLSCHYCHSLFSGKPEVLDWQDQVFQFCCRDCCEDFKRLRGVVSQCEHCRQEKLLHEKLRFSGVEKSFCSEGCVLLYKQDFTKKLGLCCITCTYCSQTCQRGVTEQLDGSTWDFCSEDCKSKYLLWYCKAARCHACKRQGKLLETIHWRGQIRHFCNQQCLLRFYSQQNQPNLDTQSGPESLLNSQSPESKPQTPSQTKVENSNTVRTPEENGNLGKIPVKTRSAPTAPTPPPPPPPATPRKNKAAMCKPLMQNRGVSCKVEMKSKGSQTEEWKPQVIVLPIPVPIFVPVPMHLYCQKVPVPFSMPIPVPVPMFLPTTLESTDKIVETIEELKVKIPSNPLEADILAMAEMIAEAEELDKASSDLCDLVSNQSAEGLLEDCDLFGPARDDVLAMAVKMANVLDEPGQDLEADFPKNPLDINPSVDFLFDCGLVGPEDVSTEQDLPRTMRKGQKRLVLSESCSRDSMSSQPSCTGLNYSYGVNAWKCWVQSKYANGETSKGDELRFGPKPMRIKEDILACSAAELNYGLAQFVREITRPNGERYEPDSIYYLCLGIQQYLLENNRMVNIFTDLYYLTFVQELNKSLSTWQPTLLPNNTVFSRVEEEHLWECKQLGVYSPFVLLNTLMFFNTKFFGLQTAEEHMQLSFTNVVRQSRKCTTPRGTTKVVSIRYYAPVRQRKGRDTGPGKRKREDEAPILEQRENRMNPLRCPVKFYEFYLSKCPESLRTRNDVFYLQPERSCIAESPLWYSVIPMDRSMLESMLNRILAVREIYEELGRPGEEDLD
Summary of the method: as §1

[17] = target: ZNF143 (UniProt P52747)
ZNF143, sequence (P52747 whole entry, looked up): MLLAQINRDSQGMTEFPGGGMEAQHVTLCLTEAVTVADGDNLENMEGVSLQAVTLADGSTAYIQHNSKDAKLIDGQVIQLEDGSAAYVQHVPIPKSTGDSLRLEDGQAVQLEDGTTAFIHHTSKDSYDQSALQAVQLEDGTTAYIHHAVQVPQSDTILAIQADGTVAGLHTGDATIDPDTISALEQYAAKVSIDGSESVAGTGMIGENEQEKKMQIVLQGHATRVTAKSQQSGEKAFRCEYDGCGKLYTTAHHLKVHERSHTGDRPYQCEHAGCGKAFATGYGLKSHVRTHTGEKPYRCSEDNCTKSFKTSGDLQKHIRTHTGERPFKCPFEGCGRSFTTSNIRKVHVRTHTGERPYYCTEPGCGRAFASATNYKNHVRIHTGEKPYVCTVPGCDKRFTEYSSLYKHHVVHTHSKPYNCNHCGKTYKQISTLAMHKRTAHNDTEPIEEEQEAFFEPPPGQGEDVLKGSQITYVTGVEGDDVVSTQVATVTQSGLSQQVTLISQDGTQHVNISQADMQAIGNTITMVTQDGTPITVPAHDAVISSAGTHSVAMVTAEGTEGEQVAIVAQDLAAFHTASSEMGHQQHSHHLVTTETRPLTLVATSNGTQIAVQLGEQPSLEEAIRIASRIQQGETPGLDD
Summary of the method: as §1

[18] = target: ZCCHC9 (UniProt Q8N567)
Summary of the method: as §1

Measured: log2 fold change

ZC3H8, sequence (Q8N5P1 whole entry, looked up): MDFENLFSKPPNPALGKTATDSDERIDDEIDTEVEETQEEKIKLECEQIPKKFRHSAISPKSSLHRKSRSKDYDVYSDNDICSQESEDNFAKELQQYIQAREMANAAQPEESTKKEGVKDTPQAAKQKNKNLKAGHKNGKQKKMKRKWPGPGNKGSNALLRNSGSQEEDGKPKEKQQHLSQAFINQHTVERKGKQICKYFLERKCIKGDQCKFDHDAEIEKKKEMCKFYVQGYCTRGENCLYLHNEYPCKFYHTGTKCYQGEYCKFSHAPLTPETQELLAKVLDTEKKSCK

CN1CCN(CCOc2cc(OC3CCOCC3)c3c(Nc4c(Cl)ccc5c4OCO5)ncnc3c2)CC1 [saracatinib]
inactive: [1] 0.088 | [2] 0.024 | [3] -0.009 | [4] -0.045 | [5] 0.034 | [6] 0.034 | [7] 0.188 | [8] 0.008 | [9] 0.013 | [10] 0.08 | [11] -0.035 | [12] 0.036 | [13] 0.016 | [14] 0.026 | [15] -0.024 | [16] 0.098 | [17] 0.094

NC1(c2ccc(-c3nc4ccn5c(=O)[nH]nc5c4cc3-c3ccccc3)cc2)CCC1
inactive: [1] 0.181 | [2] -0.091 | [18] 0.218 | [3] -0.06 | [4] -0.027 | [5] -0.027 | [8] -0.127 | [9] 0 | [10] 0.019 | [11] 0.056 | [12] 0.144 | [13] 0.058 | [14] 0.043 | [15] 0.215 | [16] -0.036 | [17] -0.023

Cc1ccc(NC(=O)c2ccc(CN3CC[C@H](N(C)C)C3)c(C(F)(F)F)c2)cc1Nc1nccc(-c2cncnc2)n1 [bafetinib]
inactive: [1] 0.052 | [2] 0.018 | [18] 0.144 | [3] -0.007 | [4] 0.104 | [5] 0 | [7] -0.03 | [8] -0.017 | [9] -0.055 | [10] -0.022 | [11] -0.013 | [12] 0.191 | [13] -0.022 | [14] -0.053 | [15] -0.028 | [16] -0.061 | [17] -0.089

CC(=O)c1cnc2ccc(-c3cc(Cl)c(O)c(Cl)c3)nc2c1N[C@H]1CC[C@H](CN(C)C)CC1
inactive: [1] 0.006 | [2] -0.165 | [18] 0.143 | [3] -0.007 | [4] 0.026 | [5] -0.049 | [6] -0.017 | [9] 0.009 | [10] -0.025 | [11] 0.041 | [12] 0.018 | [13] 0.023 | [14] -0.001 | [15] 0.055 | [16] -0.004 | [17] -0.044

NC(=O)c1cnc(N[C@@H]2CCCC[C@@H]2N)nc1Nc1cccc(-n2nccn2)c1
inactive: [1] 0.08 | [2] -0.054 | [18] 0.049 | [3] -0.003 | [4] -0.001 | [5] -0.01 | [6] -0.064 | [9] -0.001 | [10] 0.084 | [11] 0.089 | [12] -0.001 | [13] 0.054 | [14] 0.079 | [15] -0.123 | [16] 0.11 | [17] -0.106

C[C@@H](N)c1ccc(C(=O)Nc2ccnc3[nH]ccc23)cc1
inactive: [1] 0.218 | [2] -0.213 | [18] 0.359 | [3] -0.03 | [4] 0.051 | [5] 0.006 | [6] -0.065 | [9] -0.055 | [10] -0.021 | [11] 0.031 | [12] 0.154 | [13] -0.006 | [14] -0.012 | [15] 0.016 | [16] 0.045 | [17] -0.118

CO[C@H]1C[C@@H]2CC[C@@H](C)[C@@](O)(O2)C(=O)C(=O)N2CCCC[C@H]2C(=O)O[C@H]([C@H](C)C[C@@H]2CC[C@H](n3cnnn3)[C@H](OC)C2)CC(=O)[C@H](C)/C=C(\C)[C@@H](O)[C@@H](OC)C(=O)[C@H](C)C[C@H](C)/C=C/C=C/C=C/1C [zotarolimus]
inactive: [1] 0.029 | [2] 0.052 | [18] -0.044 | [3] 0.039 | [4] -0.15 | [5] -0.085 | [6] -0.245 | [9] -0.035 | [10] -0.012 | [11] -0.045 | [12] -0.028 | [13] 0.006 | [14] -0.034 | [15] -0.05 | [16] 0.093 | [17] 0.067

COc1cc(C(=O)O)ccc1NC(=O)[C@@H]1N[C@@H](CC(C)(C)C)[C@](C#N)(c2ccc(Cl)cc2F)[C@H]1c1cccc(Cl)c1F [idasanutlin]
inactive: [1] 0.109 | [2] -0.012 | [18] 0.139 | [3] -0.048 | [4] -0.014 | [5] -0.111 | [6] -0.013 | [9] -0.188 | [10] 0.079 | [11] -0.096 | [12] 0.029 | [13] -0.026 | [14] 0.061 | [15] 0.085 | [16] 0 | [17] 0.07

O=C(O)c1ccc2c(c1)nc(Nc1cccc(Cl)c1)c1ccncc12 [silmitasertib]
inactive: [1] 0.035 | [2] 0.06 | [18] 0.095 | [3] 0.025 | [4] 0.08 | [5] 0.101 | [8] -0.001 | [9] 0.028 | [10] -0.03 | [11] -0.018 | [12] 0.086 | [13] 0.003 | [14] 0.028 | [15] 0.255 | [16] -0.012 | [17] 0.023

COc1cc(Nc2ncc3c(n2)-c2ccc(Cl)cc2C(c2c(F)cccc2OC)=NC3)ccc1C(=O)O [alisertib]
inactive: [1] -0.082 | [2] 0.024 | [18] -0.083 | [3] -0.02 | [4] -0.052 | [5] -0.107 | [8] 0.103 | [9] -0.006 | [10] -0.057 | [11] -0.079 | [12] -0.013 | [13] 0.014 | [14] -0.045 | [15] -0.021 | [16] 0.057 | [17] -0.05

CNC(=O)c1ccccc1Nc1nc(Nc2ccc(N3CCOCC3)cc2OC)ncc1Cl
inactive: [1] 0.019 | [2] 0.067 | [18] 0.058 | [3] 0.146 | [4] 0 | [5] 0.006 | [6] -0.016 | [8] -0.07 | [9] -0.164 | [10] -0.141 | [11] -0.015 | [12] -0.016 | [13] 0.061 | [14] -0.018 | [15] -0.082 | [16] 0 | [17] -0.084

CN(CCOc1ccc(C[C@@H]2SC(=O)NC2=O)cc1)c1ccccn1 (racemic) [rosiglitazone]
inactive: [1] -0.171 | [2] 0.086 | [18] -0.131 | [3] 0.052 | [4] 0.059 | [5] -0.016 | [7] 0.038 | [8] 0.078 | [9] 0.103 | [10] -0.001 | [11] -0.015 | [12] -0.101 | [13] -0.03 | [14] -0.019 | [15] 0.029 | [16] 0.001 | [17] -0.037

O=C1NC(=NCc2cccs2)S/C1=C\c1ccc2ncccc2c1
inactive: [1] -0.062 | [2] 0.077 | [18] -0.035 | [3] 0.064 | [4] -0.125 | [5] 0.091 | [6] 0.161 | [9] -0.016 | [10] -0.015 | [11] 0.077 | [12] -0.007 | [13] 0.01 | [14] -0.063 | [15] 0.113 | [16] 0 | [17] -0.028

CCN(CC)Cc1ccc2cc(COC(=O)Nc3ccc(C(=O)NO)cc3)ccc2c1 [givinostat]
inactive: [1] -0.106 | [2] 0.031 | [18] 0.038 | [3] 0.113 | [4] -0.167 | [5] -0.001 | [6] 0.011 | [8] 0.193 | [9] 0.117 | [10] -0.016 | [11] 0.017 | [12] 0.009 | [13] -0.09 | [14] -0.008 | [15] 0.12 | [16] 0.002 | [17] -0.022

CCCc1cc(C)[nH]c(=O)c1CNC(=O)c1cc(-c2ccnc(N3CCN(C)CC3)c2)cc2c1cnn2C(C)C
inactive: [1] -0.027 | [2] 0.029 | [18] 0.057 | [3] -0.061 | [4] -0.079 | [5] 0.095 | [8] -0.067 | [9] -0.125 | [10] -0.038 | [11] -0.051 | [12] 0.074 | [13] -0.05 | [14] -0.044 | [15] -0.017 | [16] 0.067 | [17] -0.006

C[C@H](Nc1ncnc2nc[nH]c12)c1cc2cccc(Cl)c2c(=O)n1-c1ccccc1 [duvelisib]
inactive: [1] -0.126 | [2] -0.002 | [3] 0.036 | [4] 0.04 | [5] -0.044 | [6] 0.082 | [7] -0.038 | [8] 0.05 | [9] -0.154 | [10] -0.063 | [11] 0.032 | [12] -0.038 | [13] 0.046 | [14] 0.014 | [15] -0.096 | [16] 0.021 | [17] -0.146
